Results on 39 molecules are retold here after PubChem BioAssay (EPA / NIEHS).

Where “and” joins values, the source holds several entries; their conditions need not be identical. Equal entries are not always repeated. Inconclusive results are not listed. The source holds several records for some structures; these can differ, active in one and inactive in another. Calls of active or inactive are those of the source. Rule for the calls: active = hit-call score of the fitted dose curve at least 0.9, where 1 is the maximum; inconclusive = response in the unintended direction; inactive = score below 0.9.

Estrogen receptor beta (Homo sapiens), sequence (Q92731 whole entry, looked up, the tested form may be a part): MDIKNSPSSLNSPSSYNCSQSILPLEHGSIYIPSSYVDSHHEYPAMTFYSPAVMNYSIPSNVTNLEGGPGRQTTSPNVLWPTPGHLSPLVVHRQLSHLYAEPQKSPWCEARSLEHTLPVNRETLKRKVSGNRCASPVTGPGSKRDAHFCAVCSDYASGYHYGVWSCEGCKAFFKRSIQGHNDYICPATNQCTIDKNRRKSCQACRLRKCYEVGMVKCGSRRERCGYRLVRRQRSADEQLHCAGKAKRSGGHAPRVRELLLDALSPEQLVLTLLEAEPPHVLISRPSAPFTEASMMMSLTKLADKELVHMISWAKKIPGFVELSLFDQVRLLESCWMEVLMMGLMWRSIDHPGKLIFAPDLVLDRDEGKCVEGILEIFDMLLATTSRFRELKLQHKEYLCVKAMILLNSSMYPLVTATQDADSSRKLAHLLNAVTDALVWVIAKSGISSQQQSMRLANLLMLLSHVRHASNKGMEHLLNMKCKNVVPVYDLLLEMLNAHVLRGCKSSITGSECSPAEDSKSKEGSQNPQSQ

In the assay the target is Estrogen receptor beta (Homo sapiens) (UniProt Q92731). Description: OT_ER_ERbERb_0480: Odyssey Thera (OT) 8-hour HEK293T Protein-Complementation Assay for Estrogen Receptor-beta/-beta Homodimer (AID 2283357). How it is done:
OT_ER_ERbERb_0480 is a cell-based assay that uses HEK293T, a human kidney cell line, with measurements taken at 8 hours after chemical dosing in a 384-well plate.OT_ER_ERbERb_0480 is one of one assay component(s) measured or calculated from the OT_ER_ERbERb_0480 assay. It is designed to make measurements of protein fragment complementation, a form of binding reporter, as detected with fluorescence intensity signals by Protein-fragment Complementation technology.Data from the assay component OT_ER_ERbERb_0480 was analyzed into 1 assay endpoint. This assay endpoint, OT_ER_ERbERb_0480, was analyzed in the positive analysis fitting direction relative to DMSO as the negative control and baseline of activity. Using a type of binding reporter, measures of receptor for gain-of-signal activity can be used to understand the binding at the pathway-level as they relate to the gene ESR2. Furthermore, this assay endpoint can be referred to as a primary readout, because the performed assay has only produced 1 assay endpoint. To generalize the intended target to other relatable targets, this assay endpoint is annotated to the nuclear receptor intended target family, where the subfamily is steroidal.
Protein-fragment complementation assay, or PCA, is a method for the identification and quantification of protein-protein interactions. In the PCA, the proteins of interest ("bait" and "prey") are each covalently linked to fragments of a third protein (e.g. DHFR, which acts as a "reporter"). Interaction between the bait and the prey proteins brings the fragments of the reporter protein in close proximity to allow them to form a functional reporter protein whose activity can be measured. The OT ER beta / ER beta assay is a homodimer PCA of the ligand binding domain (LBD; amino acids 310-547) of human ER beta stably expressed in HEK293T cells. […] Cells are fixed in 4 percent formaldehyde and stained with Draq5 (BioStatus) to identify cells prior to signal detection. Fluorescent signal in the basal state of the assay is very low and is primarily punctuate and cytoplasmic. Modulation of this assay is quantified as an increase in mean fluorescence intensity in the nucleus (for agonists) or in the nucleus and cytoplasm (antagonists) relative to vehicle controls, and can be quantified on a high content imaging device or a laser scanning cytometer. The latter instrument is favored for this assay because of the rapid mode of data acquisition, the ability to acquire data from the entire cell population in a well (as opposed to a fraction of the well on the high content devices) and the larger dynamic range typically achieved with this instrument. To assess sensitivity of the ER beta/ER beta LBD assay to ligand, cells were treated with the ER agonist 17- beta-estradiol (E2) in 10-point concentration- response format for 8 hours and monitored response on a laser scanning plate cytometer (Acumen eX3; TTP Lab Tech).
For the molecule `CC(C)COC(=O)c1ccccc1C(=O)OCC(C)C`, the AC50 (commonly the concentration giving half of the maximal activity seen) was 25.9 µM (active). Take `ClC1=C(Cl)C2(Cl)C3C(Cl)C=CC3C1(Cl)C2(Cl)Cl` (stereo not given): the molecule was called inactive.

`Cc1ccc(N)c(N)c1`: the molecule was called inactive. Same read-out and setting: with `COP(=S)(OC)SCN1C(=O)c2ccccc2C1=O` the entry was “inactive”; with `c1ccc(NNc2ccccc2)cc1`, “inactive”. With `c1ccc2c(c1)-c1cccc3cccc-2c13`, the AC50 is 37 µM (active). As to `Cc1ccc([N+](=O)[O-])cc1`, the molecule was called inactive. On the same count and under the same terms, then `[Cl-].[Cl-].[Hg+2]`, with “inactive”. For `Cc1cc(N=Nc2ccccc2C)ccc1N`, the AC50 was 12.1 µM (active).

In the case of `O=[N+]([O-])C(Br)(CO)CO`, the outcome was inactive. For the molecule `C[C@]12C=CC3=C4CCC(=O)C=C4CC[C@H]3[C@@H]1CC[C@@H]2O`, the molecule was classed as inactive; the AC50 is 370 nM (active) and 12.5 µM (active).

For `Clc1ccc(C(c2ccc(Cl)cc2)C(Cl)(Cl)Cl)cc1`, the AC50 was 12.7 µM (active). `CCCCCOC(=O)c1ccccc1C(=O)OCCCCC`: the AC50 was 29.9 µM (active). Take `Nc1cc(Cl)cc(C(=O)O)c1Cl`: the call was inactive.

On to `COC(=O)c1ccccc1N`, for which the molecule was called inactive. Same read-out and setting: then `OCCCBr`, with “inactive”; and `O=[N+]([O-])c1ccc(Oc2ccc(Cl)cc2Cl)cc1`, with “inactive”. In the case of `Nc1ccc(N=Nc2ccccc2)cc1`, the AC50 is 34.6 µM (active).

For `Nc1ccc([N+](=O)[O-])cc1`, the call was inactive. The same measure, in the same setting: then `CCCCCCCCn1sccc1=O`, with “inactive”.

As to `CCCCOC(=O)c1ccccc1C(=O)OCc1ccccc1`, the AC50 is 12.6 µM (active). As for `CCCCCCCCCCCCCN1CC(C)OC(C)C1` (stereo not given), the molecule was called inactive. With `Cc1cccc(N)c1N`, the molecule was classed as inactive.

Consider `C=CCc1ccc2c(c1)OCO2`, for which the result was inactive.

As to `CC(C)(O)c1cnn2c(-c3ccc(F)c(-c4c(F)cccc4C#N)c3)cnc2n1`, the AC50 is 95.8 µM (active).

Regarding `CCC(C)c1ccc(O)cc1` (stereo not given), the AC50 is 16.3 µM (active). With `Clc1ccc(Cl)c(Cl)c1`, the outcome was inactive. Regarding `O=C1CCCO1`, the call was inactive.

With `c1ccc2c(c1)oc1ccccc12`, the call was inactive. The same measure, in the same setting: with `CNC(=O)Oc1cccc2c1OC(C)(C)C2` the entry was “inactive”. On the same count and under the same terms, then `[O-][Cl+]O`, with “inactive”. As to `CC(C)N(Cc1ccccc1)C(=O)C(C)(C)C`, the AC50 is 50 µM (active). In the case of `Oc1ccc2ccc3cccc4ccc1c2c34`, the AC50 was 12.3 µM (active). For the molecule `ClCCOCCCl`, the molecule was called inactive.

Take `OCCOCCO`: the molecule was classed as inactive. Same read-out and setting: then `CN(C)c1ccccc1`, with “inactive”. The same measure, in the same setting: with `O=C(N[C@H](c1ccccc1)[C@@H]1CN2CCC1CC2)c1c(Cl)ccc(C(F)(F)F)c1Cl` the entry was “inactive”. The same measure, in the same setting: with `Clc1ccccc1Cl` the entry was “inactive”; with `CC(O)CCO` (stereo not given), “inactive”.
